From PubChem
USP2a inh = qHTS Assay for Inhibitors of Ubiquitin-specific Protease USP2a Using CHOP2 as the Reporter. Ubiquitin carboxyl-terminal hydrolase 2 (Homo sapiens), O75604. AID 463254, 2010. Potency, µM (titrated, usually from 38.3 µM), without a hit: at the top dose activity change, negative = inhibition, actives largely listed as inhibitors. 0.01% of 330,000 active. USP2 core, Ub-CHOP2 coupled fluorogenic reporter, 485/531;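 also: potency is read from the fitted curve at half-maximal effect; plate controls were DMSO wells for no effect and full inhibition by NEM control for full effect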
Target sequence (O75604 whole entry, looked up): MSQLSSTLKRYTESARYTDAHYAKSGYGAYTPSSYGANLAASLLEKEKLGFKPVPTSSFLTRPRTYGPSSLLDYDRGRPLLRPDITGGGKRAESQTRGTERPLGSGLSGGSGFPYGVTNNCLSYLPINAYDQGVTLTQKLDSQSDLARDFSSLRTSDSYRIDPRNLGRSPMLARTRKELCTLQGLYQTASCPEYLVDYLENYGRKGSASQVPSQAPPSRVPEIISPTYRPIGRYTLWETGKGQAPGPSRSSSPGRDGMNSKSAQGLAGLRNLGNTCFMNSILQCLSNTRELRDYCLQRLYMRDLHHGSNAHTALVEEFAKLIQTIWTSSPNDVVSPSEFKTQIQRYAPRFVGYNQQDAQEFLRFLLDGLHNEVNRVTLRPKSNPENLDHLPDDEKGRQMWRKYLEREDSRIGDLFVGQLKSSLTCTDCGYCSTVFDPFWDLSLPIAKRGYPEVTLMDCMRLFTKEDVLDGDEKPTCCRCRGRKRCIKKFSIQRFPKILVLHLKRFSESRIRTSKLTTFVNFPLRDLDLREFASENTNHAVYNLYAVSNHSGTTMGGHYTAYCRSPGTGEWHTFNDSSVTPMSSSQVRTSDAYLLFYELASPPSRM
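Deubiquitinase activity read as fluorescence (485/531 nm) after Ub-CHOP2 cleavage activates the enterokinase reporter on its substrate; USP2 core 10nM, Ub-CHOP2 and substrate 25nM each, 30min compound preincubation then 60min RT; data normalized to NEM, curves fitted.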
USP1-UAF1 inh = Inhibitors of USP1/UAF1: Primary Screen. Potency, µM (titrated, usually from 57.1 µM), for inactives: top-dose activity change, negative = inhibition, hits mostly inhibitors. recombinant USP1/UAF1, Ub-Rhodamine cleavage fluorescence. Ubiquitin carboxyl-terminal hydrolase 1 (Homo sapiens), O94782. 0.23% of 390,000 active; also: potency is read from the fitted curve at half-maximal effect; % is scaled to controls: 0 for no effect and ±100 for the full control effect; nearly all actives have a fitted effect of over 60% in size
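Step one: compound is pinned into 1nM USP1/UAF1 in HEPES pH 7.8 buffer with TCEP. Step two: 15 min room-temperature incubation. Step three: Ub-Rho (150nM final) starts cleavage, tracked by fluorescence over six one-minute reads.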
S2 tox = Viability Counterscreen for Primary qHTS for Inhibitors of ATXN expression; 0.49% of 400,000 active; AID 651635, 2014; Potency, µM (titrated, usually from 56.7 µM), hits mostly cytotoxic; S2 cells (HEK-293 line with an ATXN2-luciferase reporter) viability, CellTiter-Fluor protease fluorescence, 24 h; also: potency is read from the fitted curve at half-maximal effect; nearly all actives have a fitted effect of over 40% in size
ATXN2 expr inh = Primary qHTS for Inhibitors of ATXN expression; 0.72% of 360,000 active; HEK-293 ATXN2-luciferase reporter, luminescence, 24 h; Potency, µM (series often up to 57 µM), inactives show top-dose activity change, negative = inhibition, usual class: inhibitors; AID 1745845, 2022; also: potency is read from the fitted curve at half-maximal effect; % is scaled to controls: 0 for no effect and ±100 for the full control effect; nearly all actives have a fitted effect of over 55% in size
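qHTS (up to 57 uM final) was run with 24 h compound exposure of reporter cells at 37 °C. Each well was multiplexed: SteadyGlo luminescence measured ATXN2-luciferase expression after a fluorogenic Gly-Phe-AFC viability readout (25 uM final).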
IL-1B inflam inh = qHTS for Inhibitors of Inflammasome Signaling: IL-1-beta AlphaLISA Primary Screen; THP-1 LPS/ATP IL-1B secretion, AlphaLISA, 16 h; stronger effect = lower value; activity change, % at 57.5 µM; 4.7% of 360,000 active; AID 743279, 2014; in the data active = activity change below about -50%; inconclusive = mostly about -30% to -49%; also: % is scaled to controls: 0 for no effect and ±100 for the full control effect
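Secreted IL-1B measured by AlphaLISA bead assay after 16 h compound exposure of THP-1 cells; compounds (final up to 57.5 uM) added 1 h before LPS (250 ng/mL) and ATP (1.25 mM) stimulation; lower signal means less secretion.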
Active calls of the source: *; i = inactive; ? = inconclusive; / = no result shown. In the library only some 4.8% were active in any assay of this set; here they are far more common. Unless noted, calls follow the shape of the dose curve; as a rule, active = well fitted curve in the direction sought with a large enough effect; inconclusive = small, poorly fitted or top-dose-only effect, or another doubt; inactive = no such curve, though single readings can be large; an effect the other way counts as inactive or inconclusive.

SMILES	USP2a inh	USP1-UAF1 inh	S2 tox	ATXN2 expr inh	IL-1B inflam inh
Cc1ccc2oc(-c3ccc(Cl)c(NC(=O)c4ccc(-c5ccccc5[N+](=O)[O-])o4)c3)nc2c1	/	-26%	i	75%	/
CC(NCC(O)COc1ccc2ccccc2c1)c1ccccc1 (centres undefined)	3%	-11%	?	18µM*	-94*
O=C(c1ccccc1)N1CCOC(O)(c2ccccc2)C1c1ccccc1 (centres undefined)	/	-18%	i	-6%	-22
Cc1cccc(-c2noc(-c3cc(C(C)C)[nH]n3)n2)c1	/	-15%	/	/	/
CC(C)(C)C(=O)Nc1ccc(NC(=O)c2ccco2)nc1	-1%	-26%	i	0.89µM*	-14
NC1=NC2(CCC(c3ccccc3)CC2)n2c(nc3ccccc32)N1 (centres undefined)	?	-7%	i	-1%	-54*
Cc1cc(Cl)ccc1OCC(=O)NNC(=O)c1cnccn1	4%	3%	?	?	2
COc1ccc(CNC(=O)C/C(C)=N/NC(=O)c2cc(OC)cc(OC)c2)cc1	1%	/	/	/	/
O=[N+]([O-])c1ccc(Cl)c(S(=O)(=O)Nc2ccc(-c3ccc(N4CCCC4)nn3)cc2)c1	5%	-21%	?	5%	-85*
COc1ccc(-n2c(N)c(C(=O)NCc3ccco3)c3nc4ccccc4nc32)cc1	0%	-18%	i	?	?
CCc1ccccc1OCC(=O)Nc1cc(S(=O)(=O)N2CCOCC2)ccc1N1CCCCC1	4%	-25%	i	-15%	-26
CSCC[C@H](NC(=O)OC(C)(C)C)C(=O)N/N=C/c1cccc2cccnc12	1%	-19%	i	28µM*	87
COc1cc(C(=O)Oc2c(Sc3ccc(C)cc3)c(C)nn2-c2ccccc2)cc(OC)c1OC	/	-2%	i	-4%	/
COc1ccc2nc(SCc3ncc(C)c(OC)c3C)[nH]c2c1	/	/	i	5%	/
CC(C)n1c(NCc2cc(Cl)ccc2O)nc2ccccc21	3%	-20%	?	28µM*	-12
COc1ccc(-c2[nH]ncc2CN2CCC(O)(c3ccc(Cl)cc3)CC2)cc1	2%	-22%	i	-38%	-59*
COc1cc(/C=C(\C#N)C(=O)N2CCOCC2)cc(Br)c1O	0%	-26%	?	/	18
COc1cc(C#Cc2c(-c3cncn3C)n(C)c3ccc(-c4ccc(OC)nc4)cc23)cc(OC)c1	0%	-16%	?	28µM*	-11
CCNC(=S)NNc1ccccc1	-1%	-13%	i	-18%	-95*
CC(C)(C)c1ccccc1OCC(=O)NCc1ccccc1	0%	-8%	i	/	20
O=C(CCCl)Nc1nnc(SCC(=O)NC2CCCC2)s1	0%	-17%	i	19%	-88*
CC(=O)Nc1ccc(NC(=O)C(C)OC(=O)CC23CC4CC(CC(Br)(C4)C2)C3)cc1 (centres undefined)	2%	?	i	-17%	46
Cn1cc([N+](=O)[O-])c(C(=O)Nc2ccc(-c3nc4ccccc4[nH]3)cc2)n1	3%	-15%	i	-4%	-12
CN(C)S(=O)(=O)c1ccc(Cl)c(NC(=O)CSc2nc3c(cc2C#N)C(=O)CC(C)(C)C3)c1	0%	-18%	i	-15%	-6
CCN(CC)S(=O)(=O)c1ccc(OC)c(NC(=O)c2ccc([N+](=O)[O-])cc2)c1	2%	?	i	2%	?
O=C(Cn1cnc2c(oc3ccccc32)c1=O)Nc1ccc(F)cc1F	/	?	i	10%	/
COc1ccccc1-c1c(C)nn2c(N3CCC(C)CC3)cc(C)nc12	0%	-7%	i	-38%	-51*
O=C(CSC1=NCCN1)NC1CCCCCC1	-8%	-3%	?	-3%	-97*
COc1ccc(C(=O)c2ccc(Cl)c([N+](=O)[O-])c2)cc1	2%	4%	?	-21%	-101*
